# Laboratory results reported in PubChem BioAssay.
# The source made the active and inactive calls.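 How the source made its calls, unless noted: active means inhibition of the reporter signal at or above 50%; inactive means inhibition below 50%.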
# How the values were obtained:
# [1] = inhibitors of TNFa-induced NFkB p65 translocation, primary screen, imaging, HUVEC, MLSMR starter and 10KST1 sets (AID 438;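 active means inhibition above 20% together with a positive visual image hit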;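 further: compound added about 3h40 before a 20 min TNFalpha stimulation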;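 on inhibition: signal is the nuclear over cytoplasmic p65 intensity ratio per well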); conditions: HUVEC TNFa-induced p65 nuclear translocation; cell count: measured here: nuclei count (cytotoxicity indicator), at 2.08 µM; inhibition: at 2 µM, stronger effect = higher value, 0% TNFa-plus-vehicle, 100% no-TNFa wells
# [2] = reduction of polyQ htt aggregates in cells – imaging, exon1htt(103Q)mCFP cells, high-content imaging, primary screen (AID 483;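 active means visual image review flags a hit and inhibition of aggregation exceeds 20%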;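 further: compound exposure lasted 3 days before fixation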;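 on nuclei count: percent of the per-plate median nuclei count of sample wells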); conditions: exon1htt(103Q)mCFP cell line, aggregate imaging, at 2 µM; inhibition of aggregation: stronger effect = higher value; nuclei count: measured here: cell count, toxicity
# [3] = endothelial E-selectin expression blockers – imaging, HUVEC, immunofluorescence, MLSMR starter and 10KST1 sets, primary screen (AID 487;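 active means visually confirmed hit in the image check and inhibition above 20%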;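 on inhibition: signal is fraction of cell area covered by stained E-selectin grains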;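 on nuclei count: 100% = median nuclei count of all wells on the same plate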); conditions: HUVEC TNFalpha-induced E-selectin immunofluorescence imaging, at 2 µM; inhibition: stronger effect = higher value; nuclei count: measured here: cell number, toxicity
# [4] = target: Voltage-gated potassium channel subunit beta-2 (Rattus norvegicus) (UniProt P62483); assay: inhibitors of rat Kvbeta2 reductase activity – biochemical, NADPH fluorescence, primary screen (AID 622;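 active means fluorescence slope higher than the sample average by over 3 SD, cut at about -0.22 in these data, passing the limit was not always enough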;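 further: slope of raw intensity against log time taken from 70 to 1610 s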); conditions: recombinant KvBeta, 4-cyanobenzaldehyde reduction, at 10 µM, stronger effect = higher value
# Chain of Voltage-gated potassium channel subunit beta-2 (Rattus norvegicus) (P62483 whole entry, looked up): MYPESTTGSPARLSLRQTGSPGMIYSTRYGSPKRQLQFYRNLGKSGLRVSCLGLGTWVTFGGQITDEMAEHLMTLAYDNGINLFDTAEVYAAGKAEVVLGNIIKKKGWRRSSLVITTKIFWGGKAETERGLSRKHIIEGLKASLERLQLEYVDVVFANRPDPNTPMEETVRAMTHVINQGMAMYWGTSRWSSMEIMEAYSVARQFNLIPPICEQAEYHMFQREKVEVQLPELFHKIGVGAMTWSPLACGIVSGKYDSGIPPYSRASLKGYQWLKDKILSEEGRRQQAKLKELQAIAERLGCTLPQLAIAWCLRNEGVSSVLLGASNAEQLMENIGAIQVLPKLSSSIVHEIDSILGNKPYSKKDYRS
# [5] = target: Voltage-gated potassium channel subunit beta-2 (Rattus norvegicus) (UniProt P62483); assay: enhancers of rat Kvbeta2 NADPH turnover – biochemical, NADPH fluorescence, primary screen (AID 623;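 active means NADPH fluorescence slope more negative than the mean of all samples by about 3 SD, 99.7% confidence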;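 further: fluorescence intensity change per second fitted from 20 to 320 s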); conditions: Recombinant KvBeta, NADPH fluorescence decrease slope, 10 min; at 10 µM; stronger effect = lower value
# [6] = target: Alpha-2C adrenergic receptor (Homo sapiens) (UniProt P18825); assay: compounds altering alpha2C-coupled GIRK flux – cell-based, HEK293 alpha2C/GIRK1/2, thallium flux, primary screen (AID 624;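 active means fluorescence slope after compound addition differing from the mean of all screened samples at 99.7% confidence, in either direction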;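 further: slope of fluorescence ratio to pre-addition baseline per second over 15 to 24 s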); conditions: thallium flux BTC fluorescence, at 10 µM, actives lie on both sides
# Chain of Alpha-2C adrenergic receptor (Homo sapiens) (P18825 whole entry, looked up): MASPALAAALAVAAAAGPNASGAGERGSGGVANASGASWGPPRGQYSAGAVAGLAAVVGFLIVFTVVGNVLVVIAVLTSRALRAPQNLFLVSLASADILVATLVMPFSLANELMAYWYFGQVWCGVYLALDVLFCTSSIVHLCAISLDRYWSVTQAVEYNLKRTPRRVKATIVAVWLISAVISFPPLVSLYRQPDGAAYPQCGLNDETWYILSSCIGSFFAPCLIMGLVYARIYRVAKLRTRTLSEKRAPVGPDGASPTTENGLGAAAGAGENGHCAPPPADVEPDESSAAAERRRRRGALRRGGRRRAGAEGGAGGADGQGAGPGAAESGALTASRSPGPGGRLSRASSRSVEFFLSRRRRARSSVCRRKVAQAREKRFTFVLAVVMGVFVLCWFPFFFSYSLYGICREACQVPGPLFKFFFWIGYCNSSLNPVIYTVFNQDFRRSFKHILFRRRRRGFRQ
# [7] = blockers of RIG-like receptor reporter activation – cell-based, Sendai virus stimulus, luciferase, 10K MLSCN set, TLR/RLR signaling modifier project, primary screen (AID 602276;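 active means inhibition at or above 50% at 10 µM; inactive means inhibition below 50%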;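 further: firefly luciferase from ISG56 promoter only with Renilla not read in this screen; 0% = Sendai virus plus DMSO and 100% = medium plus DMSO without virus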); conditions: HEK293 RL24 IRF3 luciferase reporter, at 10 µM, stronger effect = higher value
# [8] = TLR3 IRF3 reporter activation blockers – cell-based, poly I:C stimulus, luciferase, 10K MLSCN set, primary screen (AID 602277); conditions: HEK293-TLR3 RL24 IRF3 luciferase reporter, at 10 µM, stronger effect = higher value
SMILES,cell count [1],inhibition [1],inhibition of aggregation [2],nuclei count [2] [%],inhibition [3],nuclei count [3] [%],fluorescence slope [4],NADPH fluorescence slope [5],slope [6],inhibition [7],inhibition [8]
CS(=O)(=O)c1ccc2nc(NC(=O)c3cccs3)sc2c1,351,-2.9% (inactive),4.4% (inactive),105,3.9% (inactive),104,-0.487 (inactive),-5.8e-05 (inactive),0.00673 (inactive),-10.7% (inactive),-21.1% (inactive)
OC(CCN1CCOCC1)(c1ccc(Cl)cc1)C1CCCCC1 (centres undefined),663,-1% (inactive),-1.2% (inactive),48.5,37.9% (inactive),120,-0.588 (inactive),-2.6e-05 (inactive),0.00224 (inactive),-9.83% (inactive),-48.9% (inactive)
COc1ccc(C2C3=C(OC(C)=O)c4ccccc4C3=Nc3c2c(=O)n(C)c(=O)n3C)cc1 (centres undefined),657,0.2% (inactive),-0.9% (inactive),103,-72.4% (inactive),116,-0.41 (inactive),-3.9e-05 (inactive),0.00537 (inactive),12.9% (inactive),12.4% (inactive)
O=C1CC(c2cccc(Cl)c2)Cc2nc(N3CCN(c4ccccc4)CC3)ncc21 (centres undefined),715,-1.6% (inactive),-8.3% (inactive),111,-57.1% (inactive),140,-0.442 (inactive),2.5e-05 (inactive),0.00428 (inactive),-7.91% (inactive),-2.99% (inactive)
CN(C)CCNC(=O)c1ccc(COCC(F)(F)F)cc1,500,-2.2% (inactive),-17.1% (inactive),112,-22.6% (inactive),99,-0.408 (inactive),-3.8e-05 (inactive),0.00605 (inactive),14.2% (inactive),9.51% (inactive)
CCN1CCN(C(=O)C2CCN(C(=O)c3cc4sccc4n3CC)CC2)CC1,642,-12.2% (inactive),4.1% (inactive),85.3,-25.4% (inactive),115,-0.556 (inactive),-4.1e-05 (inactive),0.00649 (inactive),12.4% (inactive),45.3% (inactive)
Cc1ccc(N2CCN(C(=S)c3ccc(N(C)C)cc3)CC2)cc1,411,-38.4% (inactive),-2.2% (inactive),85.8,-90.7% (inactive),98.3,-0.595 (inactive),-2.7e-05 (inactive),0.00418 (inactive),-12.6% (inactive),-63.7% (inactive)
CCOC(=O)c1cccc(NC2c3ccccc3C(=O)N2Cc2ccco2)c1 (centres undefined),700,-2.3% (inactive),10.2% (inactive),117,-10.9% (inactive),119,-0.554 (inactive),-4.1e-05 (inactive),0.00706 (inactive),6.59% (inactive),17.6% (inactive)
CC(OC(=O)C1CC=CCC1C(N)=O)C(Cl)=C(Cl)Cl (centres undefined),326,1.3% (inactive),-6% (inactive),108,-94.9% (inactive),132,-0.506 (inactive),-1.1e-05 (inactive),0.00744 (inactive),-2.75% (inactive),6.78% (inactive)
CCOC(=O)Cc1nnc(NC(=O)c2ncn[nH]2)s1,343,0.2% (inactive),-4.6% (inactive),99.8,-5.5% (inactive),119,-0.438 (inactive),-5.2e-05 (inactive),0.00725 (inactive),-0.284% (inactive),5.11% (inactive)
CCOCCCNC(=O)CS(=O)(=O)Cc1nc(-c2cccc(OC)c2)oc1C,558,-43.9% (inactive),16% (inactive),65.2,-6.1% (inactive),97.9,-0.596 (inactive),4.7e-07 (inactive),0.00578 (inactive),12.4% (inactive),33.7% (inactive)
Cc1ccc(-c2nnc(SCC(=O)N3c4ccccc4NC(=O)C3(C)C)n2N)cc1,809,-0.7% (inactive),-26.4% (inactive),93.6,-92% (inactive),120,-0.361 (inactive),-2.3e-05 (inactive),0.00498 (inactive),-12.6% (inactive),-5.26% (inactive)
C=CCn1c(Br)nc2c1c(=O)[nH]c(=O)n2C,372,-4.7% (inactive),8.4% (inactive),92.3,-62% (inactive),116,-0.373 (inactive),-3.1e-05 (inactive),0.00545 (inactive),15.8% (inactive),9.88% (inactive)
Cc1cc(=O)oc2cc(OCC#N)ccc12,823,-2.9% (inactive),-19.8% (inactive),95.4,-66.4% (inactive),128,-0.521 (inactive),-3.5e-05 (inactive),0.0067 (inactive),8.92% (inactive),27.1% (inactive)
